Ins promoter up – insulin promoter activators in MIN6 cells, imaging, high-content screening, mouse beta cells. MIN6 insulin promoter-GFP reporter; stronger effect = higher value. z-score at 5 µM. actives 0.3% (n = 190,000). AID 1625, 2009;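 active = z-score above 3 at 5 µM with at least 500 cells counted in the well; inconclusive = wells under 500 cells, flagged as cytotoxic or low count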
ROMK primary – ROMK potassium channel modulators, primary screen, cell-based, thallium flux, MLSMR library; Tet-inducible ROMK, thallium flux fluorescence; actives lie on both sides; B-score at 10 µM; actives 2% (n = 130,000); AID 1918, 2009;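 active = signal ratio slope over the read window, or its plate-corrected B-score, at least 3 SD from the plate mean, either direction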;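 note: B-score of the F/F0 ratio slope over 7 to 12 s after thallium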
KCC2 mod – KCC2 cotransporter modulators, thallium flux, primary screen, cell-based, HEK293 KCC2, FluoZin-2 fluorescence, MLSMR. Solute carrier family 12 member 5 (Homo sapiens), Q9H2X9. KCC2 cells, thallium flux FluoZin-2 fluorescence. B-score of Tl+ flux slope (higher = more flux/activation; lower = inhibition) at 10 µM. actives 2.2% (n = 190,000). AID 1456, 2008;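 active = thallium flux slope and its plate-corrected score both differing from the plate sample mean at a set confidence after two filtering rounds, in either direction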;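 note: slope of fluorescence scaled to starting intensity during 10 to 20 s after thallium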
INS promoter inh – inhibitors of insulin promoter-driven GFP, primary screen, imaging, TRM-6 cells (human fetal islet line), eGFP reporter, cell count; reporter expression induced with tamoxifen; inhibition, % at 2 µM; actives 0.9% (n = 130,000); AID 1273, 2008;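 active = inhibition above the mean plus 3 SD, with well images judged a real hit on visual review, cut at about 60% in these data, passing the limit was not always enough; inconclusive = inhibition over the cutoff but images rejected on review; inactive = inhibition not above the cutoff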
WT yeast gro inh – growth inhibition of WT strain, primary screen, mitochondrial fusion inhibitor project, WT and mutant strains, chemical genetic. inhibition, % at 10 µM. actives 2.1% (n = 190,000). AID 1362, 2008. mitochondrial fusion phenotypic screen; in the data active = inhibition above about 58%; tested in S. cerevisiae
Lmaj promast – Leishmania major promastigote growth inhibition, primary screen. Leishmania major promastigotes, resazurin fluorescence viability. actives 9% (n = 200,000). inhibition, % at 10 µM. AID 1063, 2008; in the data active = inhibition above about 50%;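 note: promastigotes grown with compound for 44 hours at 28 °C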
Each line names hits and unclear results; the compound was inactive in the other large screens. Shown are actives, neighbours in structure and some others; about 12% of the full set was active somewhere.

S=c1[nH]nc(-c2ccncc2)n1/N=C/C(Cl)=C\c1ccccc1	Lmaj promast 53.1 (no result: INS promoter inh)
O=C(Cn1cnc2c(cnn2-c2ccccc2)c1=O)N1CCCc2ccccc21	none (no result: ROMK primary)
COc1ccc(CCn2c(Br)nc3c2c(=O)[nH]c(=O)n3C)cc1	Lmaj promast 91 (no result: ROMK primary, KCC2 mod)
Cc1nc(NC2=NCN(Cc3ccco3)CN2)nc2ccccc12	none (no result: ROMK primary, KCC2 mod, INS promoter inh, WT yeast gro inh, Lmaj promast)
COc1ccc(Cn2nnnc2CN(Cc2cc3cccc(C)c3[nH]c2=O)C2CCCC2)cc1	none (no result: ROMK primary, INS promoter inh)
COC(=O)/C(=C/c1ccc(OC)cc1)NC(=O)c1ccco1	none
CN(Cc1nc2ccccc2n1C)S(=O)(=O)c1ccc(F)cc1	INS promoter inh 93.3 (no result: ROMK primary, KCC2 mod)
CCOc1ccccc1C(=O)Nc1cc(OC)ccc1OC	WT yeast gro inh 62.8 (no result: KCC2 mod, INS promoter inh)
Cc1ccc(S(=O)(=O)N2CCCOC2)cc1	none (no result: KCC2 mod)
C=C1C(C(=O)Nc2ccc(F)cc2)C1C(=O)Nc1ccc(F)cc1 (stereo not given)	none
Cc1ccccc1NS(=O)(=O)c1cc(S(C)(=O)=O)ccc1C	Lmaj promast 54.1
CCN1CCN(CCCOc2ccc(-c3ccccc3)cc2)CC1	Lmaj promast 98.5 (no result: ROMK primary)
COc1cccc2cc(C(C)N(CCCN3CCOCC3)C(=S)Nc3ccc(C)cc3)oc12 (stereo not given)	none
CC(Oc1ccccc1)C(=O)Nc1cccc(F)c1 (stereo not given)	none
Fc1ccc(CN2C3=NCCCN3c3ccccc32)cc1	none (no result: ROMK primary)
Cc1cc(N2CCN(C)CC2)nc2ccc(NC(=O)CCC(=O)NCCC3=CCCCC3)cc12	Lmaj promast 100.2 (no result: Ins promoter up, ROMK primary, WT yeast gro inh)
O=C(Nc1ccccc1)c1ccc(NCCc2ccccc2)c([N+](=O)[O-])c1	none (no result: ROMK primary, INS promoter inh)
COc1ccc(/C=N/n2cncn2)cc1COc1ccc(NC(C)=O)cc1	none
Cc1ccc(S(=O)(=O)NNC(=O)C2CC=CCC2C(=O)O)cc1 (stereo not given)	none (no result: KCC2 mod)
CCOc1ccc(C(=O)/C=C/c2cn(CN3CCN(C)CC3)c3ccccc23)cc1	none (no result: Ins promoter up, ROMK primary)
O=C(Nc1ccc(Cc2ccncc2)cc1)C1CCC(N2C(=O)C3C4C=CC(C5CC45)C3C2=O)CC1 (stereo not given)	Lmaj promast 51.6
CCC(=O)N1CCN(c2ccc(NC(=O)c3ccc([N+](=O)[O-])o3)cc2Cl)CC1	WT yeast gro inh 66, Lmaj promast 101 (no result: INS promoter inh)
CC1CC(C)CN(CC(O)COc2ccc3c(c2)CCC3)C1 (stereo not given)	Lmaj promast 89
COc1ccc(N2C(=O)C(CN3CCN(C)CC3)C2c2ccccc2)cc1 (stereo not given)	Lmaj promast 95 (no result: INS promoter inh)
COc1ccc(OC)c(-c2cc(C(=O)N3CCc4ccccc4C3)no2)c1	WT yeast gro inh 62 (no result: ROMK primary, INS promoter inh)
COc1ccc(/C=C/C(=O)N2CCN(S(=O)(=O)/C=C/c3ccccc3)CC2)cc1OC	none
O=C(Nc1ccccn1)c1csc2c1CCCC2	WT yeast gro inh 71.7 (no result: ROMK primary, KCC2 mod, INS promoter inh)
COc1ccc(NC(=O)c2ccc(=O)[nH]c2)cc1S(=O)(=O)N1CCCCC1	Lmaj promast 56 (no result: ROMK primary)
CC(C)N(C(C)C)S(=O)(=O)c1ccc(NN)nc1	none (no result: ROMK primary, INS promoter inh, WT yeast gro inh, Lmaj promast)
CN(C)CCC1Sc2ccccc2Oc2ccccc21 (stereo not given)	Lmaj promast 100 (no result: ROMK primary)
CN=C1S/C(=C\c2cc(C)n(-c3ccccc3F)c2C)C(=O)N1C	WT yeast gro inh 73.0, Lmaj promast 62.2 (no result: KCC2 mod, INS promoter inh)
COc1ccc(C(C(=O)NC2CCCC2)N(C(=O)c2snc(-c3ccc(F)cc3)c2N)c2ccc(F)cc2)cc1 (stereo not given)	Lmaj promast 71.0 (no result: KCC2 mod, INS promoter inh)
Cn1ncc2c(Nc3cccc(C(=O)O)c3)ncnc21	none (no result: Ins promoter up, ROMK primary)
Cc1cc(C)c2c(=O)n(CC(=O)N3CCC(Cc4ccccc4)CC3)sc2n1	Lmaj promast 78 (no result: Ins promoter up, ROMK primary, INS promoter inh)
Cc1ccc(NC(=O)CNc2ccc(OC(C)C)cc2)c(C)c1	INS promoter inh 75 (no result: Ins promoter up, ROMK primary)
O=c1c2ccc(Cl)cc2[nH]c(=S)n1CCC1=CCCCC1	KCC2 mod 37
COC(=O)CN1C(=O)C2(C(C#N)=C(N)Oc3cc(C)oc(=O)c32)c2ccccc21 (stereo not given)	none (no result: INS promoter inh)
O=C(C1=C[C@@H](C2CC2)C[C@@H](OCc2ccc(CO)cc2)O1)N1CCOCC1	none (no result: ROMK primary, INS promoter inh)
Cc1cc(NC(=O)c2cc([N+](=O)[O-])cc([N+](=O)[O-])c2)n(-c2ccccc2)n1	Lmaj promast 89.3 (no result: ROMK primary, INS promoter inh)
COc1ccc(Cc2nn[nH]n2)cc1	WT yeast gro inh 91
Cc1ccc2c(c1)Oc1ccc(NC(=O)CCl)cc1C(=O)N2	Lmaj promast 98
CSc1cccc(NC(=O)CSc2ccc(Cl)cc2)c1	Lmaj promast 54 (no result: Ins promoter up, KCC2 mod)
COc1cc(CNC(C)(C)CO)ccc1OCC(=O)Nc1ccc(Br)cc1	Lmaj promast 101 (no result: ROMK primary)
Cc1ccc(Cn2nc(C)c(NC(=O)CSc3n[nH]c(C)c3[N+](=O)[O-])c2C)cc1	none
CCCCn1c(SCC(=O)NC2CCS(=O)(=O)C2)nc2cc(S(N)(=O)=O)ccc21 (stereo not given)	none (no result: INS promoter inh)
Cc1cc(C)c2c(=O)c(C#N)coc2c1	none (no result: ROMK primary, INS promoter inh, WT yeast gro inh, Lmaj promast)
CC1(C)CC(=O)C2=C(C1)N1C(=C(C#N)C2c2ccccc2Cl)N=C(N)c2ccccc21 (stereo not given)	none
O=C(Cc1ccc(-c2ccccc2)cc1)N1CCOCC1	none (no result: ROMK primary)
Nc1nnc(SCC(=O)OCC(=O)NC2CCCCC2)s1	none (no result: ROMK primary)
O=C(NCCCN1CCCC1=O)c1ccccc1NS(=O)(=O)c1ccc(F)cc1	none (no result: ROMK primary)
CCN(CC)S(=O)(=O)c1cccc(-c2cn3cc(C)ccc3n2)c1	Lmaj promast 85
CCN1CCN(C(=O)CN(C)S(=O)(=O)c2cc(C)ccc2OC)CC1	none
COc1ccccc1NC(=O)Nc1c(C)n(C)n(-c2ccccc2)c1=O	INS promoter inh 100
c1ccc(Cc2noc(CN3CCCN(C4Cc5ccccc5C4)CC3)n2)cc1	Lmaj promast 92 (no result: INS promoter inh)
Cn1c(CNc2ccccc2O)nc2ccccc21	Lmaj promast 88.6 (no result: ROMK primary, INS promoter inh)
COc1ccc(Oc2cc(C)c3cccc(C)c3n2)cc1	none
COc1ccc(NC(=O)c2cc(CN3C(=O)c4ccccc4C3=O)ccc2OC)cn1	none (no result: INS promoter inh)
O=C(c1cc2ncccn2n1)N1CCc2c([nH]c3ccccc23)C1c1ccccc1F (stereo not given)	Lmaj promast 56 (no result: ROMK primary)
Cc1ccccc1C(=O)NNC(=O)c1ccc(Br)cc1	none (no result: ROMK primary)
CN(C)CC/C=C1/c2ccccc2Sc2ccc(Cl)cc21	none (no result: ROMK primary, INS promoter inh, WT yeast gro inh, Lmaj promast)
O/N=C(/CN(O)/C=C1/C=CC=N1)c1cccs1	ROMK primary -4.99
c1ccc(-c2nc(NCc3cccnc3)c3oc4ccccc4c3n2)cc1	WT yeast gro inh 72.3, Lmaj promast 87.9
CCOC(=O)CCCCNCc1ccccc1	none (no result: ROMK primary)
Cc1nn(C)cc1CNC(=O)C1C2CCC(C2)C1C(=O)O (stereo not given)	none (no result: INS promoter inh)
CCNc1nc(Oc2ccc(=O)[nH]n2)nc(N2CCOCC2)n1	INS promoter inh 75.0 (no result: Ins promoter up)
S=C(NCCN1CCOCC1)Nc1ccc(Cl)cc1Cl	Lmaj promast 96
